Entries with a potency or affinity are not part of this list. Calls of active or inactive are those of the source.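 How the source made its calls: active means signal-lowering compounds whose fitted half-maximal concentration is at or below twice the top tested dose in every run; inconclusive means runs disagree, flat 30 to 70% inhibition, or poor curve fit; inactive means the rest.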
target: Protein S100-A4 (Homo sapiens) (UniProt P26447); test: S100A4-myosin IIA binding inhibitor potency, dose response, biochemical, fluorescence polarization, cherry-picked hits (AID 687001); conditions: FP, S100A4/TAMRA-myosin IIA peptide binding; series mostly up to 11 µM; activity change, negative = inhibition: at the top concentration;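 further: 0% = DMSO neutral control wells and -100% = TFP positive control wells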
Sequence (P26447 whole entry, looked up): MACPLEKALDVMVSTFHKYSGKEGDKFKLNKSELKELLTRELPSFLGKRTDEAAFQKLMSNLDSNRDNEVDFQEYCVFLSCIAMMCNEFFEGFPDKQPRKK

Activity change, negative = inhibition, inactive:
N#C[C@@H]1[C@H](c2ccccc2C2=CCCCC2)[C@H](CO)N1C(=O)NC1CCCC1 -1.27%
COc1cccc(NC(=O)N[C@@H]2C=C[C@@H](CC(=O)N3CCN(C)CC3)O[C@@H]2CO)c1 -4.96%
COc1ccc(-c2cc(C(=O)NC3CC3)c3ccccc3n2)cc1 1.48%
O=C(C[C@@H]1CC[C@H]2[C@@H](COC[C@@H](O)CN2CC2CCCCC2)O1)NCc1ccc(F)cc1 7.76%
CCC(=O)N1C[C@H](C)[C@@H](OC)CN(C)C(=O)c2ccc(NC(=O)Nc3ccccc3)cc2OC[C@H]1C 2.16%
CCN(CC(=O)Nc1c(F)cccc1F)C(=O)c1ccc(OC)c(S(=O)(=O)NC2CCCC2)c1 -0.888%
Cc1ccc(C2CC(=O)NC(SCCC(C)C)=C2C#N)cc1 (centres undefined) -5.51%
CN(CC1CCCN(CCc2ccc(Cl)cc2)C1)C(=O)CC(F)(F)F (centres undefined) -1.92%
CN1CCc2c(sc(NC(=O)C3COc4ccccc4O3)c2C(N)=O)C1 (centres undefined) -9.86%
CC(NC(=O)c1ccccc1F)c1nnc(SCC(=O)Nc2nnc(C3CC3)s2)n1C (centres undefined) 9.61%
Cc1cc(C(=O)CSc2nc(N)cc(=O)[nH]2)ccc1F -2.31%
COc1ccc(NC(=O)N(C)C[C@H]2OCCCC[C@@H](C)Oc3ccc(NC(=O)NC4CCCCC4)cc3C(=O)N([C@H](C)CO)C[C@@H]2C)cc1 9.67% [at 10 µM]
Cc1oc(-c2ccccc2Cl)nc1CSCC(=O)O 6.41%
C[C@@H]1CCCCO[C@H](CN(C)S(=O)(=O)c2cccs2)[C@@H](C)CN([C@@H](C)CO)C(=O)c2cc(NS(=O)(=O)c3cccs3)ccc2O1 49.8%
